Results on 27 compounds are retold here after PubChem BioAssay (Tox21).

Values without a mark were called inactive. Inconclusive results are not listed. Calls of active or inactive are those of the source. Unless noted, calls come from the whole dose curve; as a rule, active = well fitted curve in the direction sought with a large enough effect in the repeat runs; inconclusive = weak or mixed curves; inactive = no such curve, though single readings can be large; an effect the other way counts as inactive or inconclusive.

The nature of experiment [1]: qHTS assay to identify small molecule HDAC inhibitors - cell viability counter screen (AID 1259365). Note: series mostly up to about 92 µM; nearly all actives have a fitted effect of over 50% in size. The procedure, abridged: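 Luminescence from CellTiter-Glo, developed 30min at room temperature, reports viability of wild-type HCT-116 cells treated 2hr with compounds at 37 C and 5% CO2 after overnight plating.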
Experiment [2] is described as follows: qHTS assay to identify small molecule antagonists of the sonic hedgehog signaling (Shh) pathway - cell viability counter screen (AID 1259367). Note: nearly all actives have a fitted effect of over 55% in size. In short, it runs like this: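 Using CellTiter-Fluor, viability of Gli1-Luc reporter 3T3 cells is read by fluorescence in the wells used for the Shh luciferase assay. Treatment lasts 23 hr with conditioned medium, then reagent 1 hr at 37C.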

A short description of experiment [3]: qHTS assay to identify small molecule antagonists of the sonic hedgehog signaling (Shh) pathway (AID 1259369; calls by dose curve; note: nearly all actives have a fitted effect of over 45% in size). The procedure, abridged:
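3T3Gli1-Luc, conditioned-medium-stimulated, 24hr cpd, 37C/5% CO2; Gli1-driven firefly Luc luminescence after 30min RT with luciferase reagent. Cells plated 4hr before cpd.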

Experiment [4] addresses Estrogen receptor beta (Homo sapiens) (UniProt Q92731). The experiment can be described thus: qHTS assay to identify small molecule agonists of the estrogen receptor beta (ER-beta) signaling pathway (AID 1259377; active = well fitted activation curve with a large enough effect in the signal ratio in the repeat runs, not every such curve was filed as active; the % refers to the signal ratio). In short, it runs like this: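 HEK293T ER-beta-UAS-bla; 2% charcoal-stripped FBS; cells pre-incubated 6 hr, compound 16 hr, 37C/5% CO2; LiveBLAzer B/G FRET substrate 2 h RT; fluorescence intensity read.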
For orientation: In qHTS, concentration-response curves come from the screen itself.

Experiment [5] has the same target. The experiment in a line: qHTS assay to identify small molecule antagonists of the estrogen receptor beta (ER-beta) signaling pathway (AID 1259378; active = well fitted inhibition curve with a large enough effect in the signal ratio in the repeat runs, not every such curve was filed as active; the % refers to the signal ratio). The procedure, abridged:
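Antagonist mode: compounds added to beta-lactamase reporter HEK293T ER-beta-UAS cells stimulated with E2 (1nM final), 16 hr at 37C. LiveBLAzer B/G FRET substrate, 2 hours room temperature, fluorescence read-out.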

The nature of experiment [6]: qHTS assay to identify small molecule agonists of the androgen receptor (AR) signaling pathway in the presence of an antagonist - cell viability counter screen (AID 1259379).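 For activity change, negative = cytotoxicity: MDA-kb2 human breast cancer cells carrying an MMTV luciferase reporter; series mostly up to about 92 µM.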 Note: nearly all actives have a fitted effect of over 25% in size. Note: potency is the fitted concentration of half-maximal effect. In short, it runs like this:
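Cells: MDA-kb2 (MMTV-luc, AR and GR elements), 3,000/well, 5 hr settle. Added: nilutamide 3.0uM final, then compounds (15 conc.). Incubation: 16 hr, 37C, no CO2. Read-out: CellTiter-Fluor, 1 hr, fluorescence.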

Experiment [7] in a line: qHTS assay to identify small molecule agonists of the estrogen receptor beta (ER-beta) signaling pathway - cell viability counter screen (AID 1259380). Note: nearly all actives have a fitted effect of over 30% in size. The procedure, abridged:
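HEK293T ER-beta-UAS-bla; 2% CS-FBS; 6 hr pre-plate, 16 hr cpd at 37C/5% CO2; LiveBLAzer read first, then CellTiter-Glo 30 min RT, luminescence.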

Experiment [8] can be described thus: qHTS assay to identify small molecule agonists of the sonic hedgehog signaling (Shh) pathway (AID 1259368; calls by dose curve;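 note: NIH/3T3-derived 3T3Gli1-Luc cells carrying a stable Gli1-driven firefly luciferase reporter; series mostly up to about 92 µM; nearly all actives have a fitted effect of over 15% in size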). In short, it runs like this: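 3T3Gli1-Luc (NIH/3T3 clone, stable Gli1-Luc); 4 hr pre-incubation, then cpd in DMSO 24 hr, 37 C/5% CO2; luciferase reagent 30 min RT; luminescence.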
Experiment [9] has as its target Androgen receptor (Homo sapiens) (UniProt P10275). The experiment can be described thus: qHTS assay to identify small molecule agonists of the androgen receptor (AR) signaling pathway in the presence of an antagonist (AID 1259381; calls by dose curve; note: nearly all actives have a fitted effect of over 15% in size). The procedure, abridged:
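MDA-kb2 cells, 3,000/well, rested 5hr at 37C/0% CO2 → nilutamide 3.0uM final or buffer → compounds, 15 conc. → 16hr at 37C → ONE-Glo, 30min RT → luminescence.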
% is set by controls: 0 for no effect and ±100 for the full control effect.

Chain of Androgen receptor (Homo sapiens) (P10275 whole entry, looked up): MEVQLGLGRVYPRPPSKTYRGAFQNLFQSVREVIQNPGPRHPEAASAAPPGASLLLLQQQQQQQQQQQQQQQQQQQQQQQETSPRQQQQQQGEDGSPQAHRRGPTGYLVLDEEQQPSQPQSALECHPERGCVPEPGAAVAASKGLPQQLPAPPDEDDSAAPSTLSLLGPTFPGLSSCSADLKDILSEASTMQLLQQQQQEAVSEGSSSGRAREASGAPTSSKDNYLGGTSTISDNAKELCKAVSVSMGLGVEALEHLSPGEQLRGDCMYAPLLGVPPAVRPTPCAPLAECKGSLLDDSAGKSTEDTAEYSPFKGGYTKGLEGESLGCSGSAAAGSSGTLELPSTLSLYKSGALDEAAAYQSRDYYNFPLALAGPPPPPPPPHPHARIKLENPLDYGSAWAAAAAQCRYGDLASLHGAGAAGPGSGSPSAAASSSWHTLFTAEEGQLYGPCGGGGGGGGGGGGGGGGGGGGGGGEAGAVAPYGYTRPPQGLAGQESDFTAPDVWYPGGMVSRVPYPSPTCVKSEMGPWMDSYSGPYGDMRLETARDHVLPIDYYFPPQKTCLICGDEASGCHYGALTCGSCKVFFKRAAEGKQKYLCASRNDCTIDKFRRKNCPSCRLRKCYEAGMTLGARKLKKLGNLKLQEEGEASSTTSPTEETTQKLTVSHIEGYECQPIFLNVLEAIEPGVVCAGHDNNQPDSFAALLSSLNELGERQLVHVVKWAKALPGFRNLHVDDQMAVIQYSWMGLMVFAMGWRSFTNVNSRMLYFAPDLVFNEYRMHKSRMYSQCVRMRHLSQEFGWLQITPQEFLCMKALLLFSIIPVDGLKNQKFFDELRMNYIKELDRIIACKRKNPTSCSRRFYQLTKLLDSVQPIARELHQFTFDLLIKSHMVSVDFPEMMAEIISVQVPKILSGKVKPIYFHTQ
Chain of Estrogen receptor beta (Homo sapiens) (Q92731 whole entry, looked up): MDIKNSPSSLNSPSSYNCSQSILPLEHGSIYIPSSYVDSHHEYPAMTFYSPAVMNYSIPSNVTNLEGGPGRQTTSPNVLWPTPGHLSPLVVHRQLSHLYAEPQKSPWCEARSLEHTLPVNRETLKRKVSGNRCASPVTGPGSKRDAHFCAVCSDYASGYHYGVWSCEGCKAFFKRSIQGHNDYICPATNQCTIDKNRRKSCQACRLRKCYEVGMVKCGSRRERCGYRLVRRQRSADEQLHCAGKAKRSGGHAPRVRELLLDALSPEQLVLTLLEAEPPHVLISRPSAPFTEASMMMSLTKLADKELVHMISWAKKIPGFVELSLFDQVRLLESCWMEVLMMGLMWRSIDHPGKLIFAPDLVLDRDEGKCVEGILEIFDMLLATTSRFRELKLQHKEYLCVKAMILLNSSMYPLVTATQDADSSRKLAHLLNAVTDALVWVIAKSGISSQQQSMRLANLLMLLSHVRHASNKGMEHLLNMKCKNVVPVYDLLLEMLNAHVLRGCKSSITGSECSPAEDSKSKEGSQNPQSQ

Consider `C/C=C(\C)C(=O)OCC/C=C\CC`, for which the call in experiment [1], in [5] and in experiment [7] was inactive. The Potency result in [2], in experiment [3], in experiment [4] and in experiment [6] was “inactive” in each case.

For the compound `C1=C\CC/C=C\CC/1`, the compound was classed as inactive in [1], in experiment [8] and in experiment [7]. The Potency result in [2], in [3] and in [6] was “inactive” each time.

`CCCCCN(CCCOC)C(=O)C(CCC(=O)O)NC(=O)c1ccc(Cl)c(Cl)c1` (stereo not given): the compound was classed as inactive in [1], in experiment [5] and in experiment [7]. Besides, the Potency result in experiment [2], in [3], in experiment [4] and in experiment [6] was “inactive” each time.

Take `O=C(O)c1ccccc1C(=O)Nc1ccc(S(=O)(=O)Nc2nccs2)cc1`: the result in experiment [1], in experiment [8] and in [9] was inactive. Also, the Potency entry in experiment [2], in [3], in experiment [4] and in experiment [6] was “inactive” in each case.

With `C=C(C)[C@@H]1CC[C@@H](C)C[C@@H]1O`, the result in [1], in [8] and in experiment [7] was inactive. For the same compound, the Potency result in experiment [2], in experiment [3] and in experiment [6] was “inactive” each time.

Turning to `C=CCOCC(O)CCl` (stereo not given), the compound was called inactive in experiment [1], in [8], in experiment [5], in [7] and in [9]. In addition, the Potency entry in experiment [2], in experiment [3] and in experiment [6] was “inactive” each time.

Take `CNC(=O)NC`: the compound was classed as inactive in experiment [1], in [8], in [5], in experiment [7] and in experiment [9]. For the same compound, the Potency result in experiment [2], in experiment [3] and in experiment [6] was “inactive” in each case.

Take `CCN(CC)C(=O)C1CN2CCc3cc(OC)c(OC)cc3C2CC1OC(C)=O` (stereo not given): the outcome in experiment [1], in experiment [8], in experiment [7] and in [9] was inactive. The Potency result in [2], in experiment [3] and in experiment [6] was “inactive” in each case.

As to `CCC(C)(CCC(C)C)C(=O)[O-].CCC(C)(CCC(C)C)C(=O)[O-].[Zn+2]` (stereo not given), the compound was called inactive in [1], in experiment [8] and in experiment [7]. In addition, the Potency entry in experiment [2], in experiment [3] and in experiment [6] was “inactive” throughout.

With `Cc1ccc(S(=O)(=O)NC(=O)NC2CCCCCCC2)cc1`, the call in experiment [1], in experiment [8], in experiment [5] and in [7] was inactive. The Potency entry in experiment [2], in experiment [3], in [4] and in experiment [6] was “inactive” throughout.

For `CCOc1ccc(NC(=O)OC(C)C)cc1OCC`, the outcome in experiment [1], in [8] and in [5] was inactive. In addition, the Potency entry in [2], in [3] and in experiment [6] was “inactive” in each case.

Turning to `C=C(C)C(=O)OC1CC(C)CC(C)(C)C1` (stereo not given), the compound was called inactive in experiment [1], in experiment [8], in experiment [5] and in experiment [7]. The Potency entry in experiment [2], in experiment [3] and in experiment [6] was “inactive” in each case.

For the compound `CCOC(=O)C(C)(C)C`, the result in experiment [1], in experiment [8], in [5] and in [7] was inactive. The Potency result in experiment [2], in experiment [3], in experiment [4] and in experiment [6] was “inactive” in each case.

On to `CO/N=C(/C(=O)N[C@@H]1C(=O)N2C(C(=O)O)=C(Cn3nnc(C)n3)CS[C@H]12)c1csc(N)n1`, for which the call in [1], in experiment [5] and in [7] was inactive. Besides, the Potency entry in [2], in experiment [3], in experiment [4] and in experiment [6] was “inactive” each time.

On to `CCCO`, for which the outcome in experiment [1], in experiment [8], in [5] and in [7] was inactive. Besides, the Potency entry in [2], in [3], in experiment [4] and in experiment [6] was “inactive” in each case.

Consider `OC[C@@H](O)[C@H](O)[C@@H](O)[C@@H](O)CO`, for which the compound was called inactive in experiment [1], in experiment [8] and in experiment [7]. Moreover, the Potency result in experiment [2], in experiment [3] and in experiment [6] was “inactive” throughout.

Turning to `CC(=O)/C=C/c1ccco1`, the compound was called inactive in [1] and in experiment [8]. Also, the Potency entry in [2], in [3] and in [6] was “inactive” throughout.

As to `Nc1ccc(/C=C/c2ccc(N)cc2S(=O)(=O)O)c(S(=O)(=O)O)c1`, the activity change, negative = cytotoxicity in [1] is 0.175% [at 0.349 µM]; in [6], 1.1% [at 0.35 µM]; in experiment [7], 1.15% [at 0.349 µM]. Moreover, in experiment [2], the viability change, negative = cytotoxic was 1.69% [at 0.349 µM]. Besides, the activity change in experiment [8] was -0.943% [at 0.349 µM]. For the same compound, the activity change, negative = inhibition in experiment [3] is 1.08% [at 0.349 µM].

`COc1ccc(/C=N/NC(=O)c2ccncc2)cc1OC`: the compound was called inactive in experiment [1], in [8], in experiment [5], in [7] and in experiment [9]. Moreover, the Potency result in [2], in [3], in experiment [4] and in experiment [6] was “inactive” each time.

`Cc1ncc([N+](=O)[O-])n1CC(O)CCl` (stereo not given): the call in [1], in [8], in [7] and in experiment [9] was inactive. The Potency entry in experiment [2] and in experiment [6] was “inactive” throughout.

For the compound `CC1=NN(c2ccc(S(=O)(=O)O)cc2)C(=O)C1N=Nc1ccccc1` (stereo not given), the outcome in experiment [1], in [8] and in experiment [7] was inactive. In experiment [3], the Potency result is “inactive”. In addition, the Potency in experiment [6] is 30.6 µM (active).

For `CCC(C)(C)C1CCC(=O)CC1`, the outcome in [1], in experiment [8], in [7] and in experiment [9] was inactive. Besides, the Potency result in experiment [2], in [3] and in experiment [6] was “inactive” each time.

In the case of `C=CCOc1c(Br)cc(Br)cc1Br`, the result in experiment [1], in experiment [8], in [5] and in experiment [7] was inactive. Moreover, the Potency entry in [2], in [3] and in experiment [6] was “inactive” throughout.

Turning to `O=C(O)c1ccccc1C(=O)OCc1ccccc1`, the compound was classed as inactive in experiment [1], in experiment [8] and in experiment [9]. The Potency entry in [2], in experiment [3] and in [6] was “inactive” throughout.

Regarding `O=C(O)c1ccc(OCCN2CCCCC2)cc1`, the call in experiment [1], in experiment [8], in [5], in [7] and in experiment [9] was inactive. Also, the Potency result in experiment [2], in experiment [3] and in [6] was “inactive” throughout.

Consider `Cc1ccccc1C(=O)N1CC/C(=N\OS(=O)(=O)O)c2ccc(Cl)cc21`, for which the call in experiment [1], in experiment [8], in experiment [5] and in experiment [7] was inactive. The Potency result in experiment [2], in [3] and in experiment [6] was “inactive” in each case.

Turning to `CC(Cl)COP(=O)(OCC(C)Cl)OCC(C)Cl` (stereo not given), the compound was called inactive in experiment [1], in experiment [5] and in experiment [7]. For the same compound, the Potency result in [2], in experiment [3], in [4] and in experiment [6] was “inactive” each time.
